# Laboratory results reported in the supplement of paper PMC8728848.
# This is one part of a sample in which the strongest signals are shown more often than they occur.
# How the values were obtained:
# Assay in all cases: glycan array binding signal (z-score within array); higher = stronger binding
# Conditions in all cases: glycan notation: IUPAC condensed, linker removed
# GlcA(b1-6)Gal = biological target: GlcA(b1-6)Gal
# Procedure, shortened: (§1)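 The Consortium for Functional Glycomics database supplied 3228 glycan arrays, of which those lacking an available protein sequence were dropped. The binding signal, a within-array Z-score, was averaged across arrays of the same protein sequence and across linkers. Negative scores can be read as non-binding.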
# [1] = biological target: GlcNAc(b1-2)Man(a1-3)[GlcNAc(b1-2)Man(a1-6)]Man(b1-4)GlcNAc(b1-4)GlcNAc
# Procedure, shortened: as §1
# [2] = biological target: GlcNAc(b1-2)[GlcNAc(b1-4)]Man(a1-3)[GlcNAc(b1-4)][GlcNAc(b1-2)[GlcNAc(b1-6)]Man(a1-6)]Man(b1-4)GlcNAc(b1-4)[Fuc(a1-6)]GlcNAc
# Procedure, shortened: as §1
# GlcNAc(b1-3)Gal(b1-4)Glc = biological target: GlcNAc(b1-3)Gal(b1-4)Glc
# Procedure, shortened: as §1
# [3] = biological target: GlcNAc(b1-3)Gal(b1-4)GlcNAc(b1-3)Gal(b1-4)GlcNAc(b1-2)[GlcNAc(b1-3)Gal(b1-4)GlcNAc(b1-3)Gal(b1-4)GlcNAc(b1-6)]Man(a1-6)[GlcNAc(b1-3)Gal(b1-4)GlcNAc(b1-3)Gal(b1-4)GlcNAc(b1-2)Man(a1-3)]Man(b1-4)GlcNAc(b1-4)[Fuc(a1-6)]GlcNAc
# Procedure, shortened: as §1
# [4] = biological target: GlcNAc(b1-3)Gal(b1-4)GlcNAc(b1-3)Gal(b1-4)GlcNAc(b1-3)Gal(b1-4)GlcNAc(b1-2)Man(a1-3)[GlcNAc(b1-3)Gal(b1-4)GlcNAc(b1-3)Gal(b1-4)GlcNAc(b1-3)Gal(b1-4)GlcNAc(b1-2)Man(a1-6)]Man(b1-4)GlcNAc(b1-4)GlcNAc
# Procedure, shortened: as §1
# [5] = biological target: GlcNAc(b1-3)Gal(b1-4)GlcNAc(b1-3)Gal(b1-4)GlcNAc(b1-3)Gal(b1-4)GlcNAc(b1-3)Gal(b1-4)GlcNAc(b1-2)Man(a1-3)[GlcNAc(b1-3)Gal(b1-4)GlcNAc(b1-3)Gal(b1-4)GlcNAc(b1-3)Gal(b1-4)GlcNAc(b1-3)Gal(b1-4)GlcNAc(b1-2)Man(a1-6)]Man(b1-4)GlcNAc(b1-4)[Fuc(a1-6)]GlcNAc
# Procedure, shortened: as §1
# [6] = biological target: GlcNAc(b1-3)[GlcNAc(b1-6)]GalNAc
# Procedure, shortened: as §1
# GlcNAc(b1-4)GlcNAc = biological target: GlcNAc(b1-4)GlcNAc
# Procedure, shortened: as §1
# [7] = biological target: GlcNAc6S(b1-3)Gal(b1-4)GlcNAc
# Procedure, shortened: as §1
# [8] = biological target: Man(a1-3)[Man(a1-6)]Man(a1-6)[Man(a1-2)Man(a1-3)]Man(b1-4)GlcNAc(b1-4)GlcNAc
# Procedure, shortened: as §1
# [9] = biological target: Neu5Ac(a2-3)Gal(b1-3)GalNAc(b1-3)Gal(a1-4)Gal(b1-4)Glc
# Procedure, shortened: as §1
# [10] = biological target: Neu5Ac(a2-3)Gal(b1-3)GlcNAc
# Procedure, shortened: as §1
# [11] = biological target: Neu5Ac(a2-3)Gal(b1-3)GlcNAc(b1-2)Man
# Procedure, shortened: as §1
# Neu5Ac(a2-3)Gal(b1-4)Glc = biological target: Neu5Ac(a2-3)Gal(b1-4)Glc
# Procedure, shortened: as §1
# [12] = biological target: Neu5Ac(a2-3)Gal(b1-4)GlcNAc(b1-2)Man(a1-3)[GlcNAc(b1-4)][Neu5Ac(a2-3)Gal(b1-4)GlcNAc(b1-2)Man(a1-6)]Man(b1-4)GlcNAc(b1-4)GlcNAc
# Procedure, shortened: as §1
# [13] = biological target: Neu5Ac(a2-3)Gal(b1-4)GlcNAc(b1-6)GalNAc
# Procedure, shortened: as §1
# [14] = biological target: Neu5Ac(a2-3)[Neu5Ac(a2-6)]GalNAc
# Procedure, shortened: as §1
# Neu5Ac(a2-8)Neu5Ac = biological target: Neu5Ac(a2-8)Neu5Ac
# Procedure, shortened: as §1
# [15] = biological target: Neu5Ac(a2-8)Neu5Ac(a2-8)Neu5Ac(a2-3)[GalNAc(b1-4)]Gal(b1-4)Glc
# Procedure, shortened: as §1
# [16] = biological target: Neu5Gc(a2-8)Neu5Gc(a2-6)Gal(b1-4)GlcNAc
# Procedure, shortened: as §1
binder,measurement,setting,value
PX9916F-bfa-443-24-443 (Bacteroides fragilis) (protein) DIRPVGSVIPQTAEEYRALLARAYLNVPNDRGLACLRSDEMLVNDNEYDRNSYGDIERWNDVSPFPGTSQFTWSNFYNVLFIANQVIESQKEITEGTPEVVNQLVGEAHLLRAYLHFVLVNLHGQPYTKSGALNSKSIPLKLDTDLEKTLGRNTVEEVYTSILSDIEHARELINKEKWETVFSYRFNVLSVDALQSRVSLYMGAWPKCLESAEAVLAKKSVLVDMNETPLALPNHFESVESITALEQVMGSSVNNAVWVPATFLALYQEGDKRLAAYFAAPDENGNRKSSKGGKREFSCTFRVGELYLNAAEAAANMDKLPHARMRLLELMRKRYTPEAYDKKENAVNVMDKNALISEILNERARELAFEGHRWFDLRRTTRPRMVKVLQGKTYILEQDDPRYTIPIPRDAIAANPGLAN,glycan array binding signal (z-score),GlcA(b1-6)Gal,2.71
same,glycan array binding signal (z-score),[1],-0.266
same,glycan array binding signal (z-score),[2],-1.61
same,glycan array binding signal (z-score),GlcNAc(b1-3)Gal(b1-4)Glc,-0.475
same,glycan array binding signal (z-score),[3],-0.316
same,glycan array binding signal (z-score),[4],2.55
same,glycan array binding signal (z-score),[5],-0.064
same,glycan array binding signal (z-score),[6],-0.249
same,glycan array binding signal (z-score),GlcNAc(b1-4)GlcNAc,0.138
same,glycan array binding signal (z-score),[7],0.017
same,glycan array binding signal (z-score),[8],1.23
same,glycan array binding signal (z-score),[9],0.297
same,glycan array binding signal (z-score),[10],-0.376
same,glycan array binding signal (z-score),[11],4.28
same,glycan array binding signal (z-score),Neu5Ac(a2-3)Gal(b1-4)Glc,0.058
same,glycan array binding signal (z-score),[12],-1.31
same,glycan array binding signal (z-score),[13],-0.155
same,glycan array binding signal (z-score),[14],-0.772
same,glycan array binding signal (z-score),Neu5Ac(a2-8)Neu5Ac,1.37
same,glycan array binding signal (z-score),[15],-0.695
same,glycan array binding signal (z-score),[16],-0.576
